Bioassay records from PubChem.
RecA splice inh: inhibitors of M. tuberculosis RecA intein splicing; P9WHJ3; cell-free RecA intein splicing, fluorescence; inhibition, % (concentration not given with the values); 0.75% of 290,000 active; AID 2221; in the data active = inhibition above about 30%; inconclusive = no clear call, values can overlap the other calls;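 also: 0% = vehicle wells and 100% = reference inhibitor control wells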
Mtb bLac sens: beta-lactam sensitization of Mtb H37Rv | 0.27% of 330,000 active | inhibition, % at 25 µM | M. tuberculosis H37Rv growth with meropenem, percent inhibition | AID 434955; call rule not given here;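 also: growth measured after seven days incubation then overnight dye step; 0% = bacteria only wells and 100% = bacteria with antibiotic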
FBA Mtb inh: Mtb fructose-bisphosphate aldolase inhibition; P9WQA3; purified M. tuberculosis FBA, fluorescence read-out; inhibition, % at 1 µM; 2.3% of 360,000 active; AID 588726; in the data active = inhibition above about 27%;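 also: 0% = vehicle and 100% = reference inhibitor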
Mtb UGM inh: blocks M. tuberculosis UGM enzyme | P9WIQ1 | purified UGM, fluorescence polarization probe displacement | inhibition, % at 10 µM | 0.06% of 320,000 active; in the data active = inhibition above about 10%, passing the limit was not always enough; inconclusive = no clear call, values can overlap the other calls
Target sequence (P9WIQ1 whole entry, looked up): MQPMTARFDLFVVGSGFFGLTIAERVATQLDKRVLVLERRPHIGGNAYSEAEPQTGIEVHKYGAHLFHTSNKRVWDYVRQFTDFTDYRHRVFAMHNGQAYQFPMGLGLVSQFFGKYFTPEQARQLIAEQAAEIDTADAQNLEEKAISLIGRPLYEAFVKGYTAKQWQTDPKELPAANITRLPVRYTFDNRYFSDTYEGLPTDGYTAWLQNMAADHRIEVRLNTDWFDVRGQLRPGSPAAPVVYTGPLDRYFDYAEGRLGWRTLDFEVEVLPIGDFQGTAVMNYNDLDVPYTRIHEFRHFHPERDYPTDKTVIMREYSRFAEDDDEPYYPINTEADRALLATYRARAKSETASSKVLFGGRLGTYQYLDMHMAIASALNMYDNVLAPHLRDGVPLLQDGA
Rv3671c inh: inhibits the M. tuberculosis serine protease Rv3671c. inhibition, % at 5.96 µM. P9WHR9. AID 2606. 0.048% of 320,000 active; in the data active = inhibition above about 38%;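 also: extracellular domain of Rv3671c used as enzyme; 0% = enzyme with DMSO and 100% = no enzyme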
GDH-TPI counter: inhibits GDH-TPI coupling enzymes, artifact for Mtb FBA screen. inhibition, % at 4.8 µM. GDH-TPI coupled enzyme counterscreen, NADH absorbance. 1.2% of 360,000 active; in the data active = inhibition above about 30%;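 also: 0% = DMSO wells and 100% = wells lacking the enzyme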
Active calls of the source: *; i = inactive; ? = inconclusive; . = no result given; + = active, no number. In the library only some 4% were active in any assay of this set; here they are far more common.

SMILES	RecA splice inh	Mtb bLac sens	FBA Mtb inh	Mtb UGM inh	Rv3671c inh	GDH-TPI counter
CCCc1cc(=O)oc2cc(C)cc(OCC(=O)N[C@@H](CSCc3ccccc3)C(=O)O)c12	-3	-4	39*	2	-11	6
CCc1cc(=O)oc2cc(OCC(=O)NCC3CCC(C(=O)O)CC3)ccc12 (stereo not given)	-1	-8	28*	-1	2	19
C[C@@H]1CN([C@H](C)CO)C(=O)CCCn2nncc2CO[C@H]1CN(C)C(=O)Nc1ccc(N2CCN(C)CC2)cc1	.	.	1	.	.	3
c1ccc(-c2nc3c(ccc4ccccc43)[nH]2)nc1	4	97	16	2	24	33*
Cc1csc(Nc2nc(N)c(C(=O)Nc3ccccc3)o2)n1	1	0	-1	1	5	35*
O=C(O)c1nn(CCOc2cccc(Br)c2)c(=O)c2ccccc12	5	0	-2	0	-9	0
COc1cc(NC(=O)COc2ccccc2Cl)ccc1NC(=O)c1cccs1	-1	-5	-1	0	-11	12
Cc1c(C(=O)/C=C/N(C)C)nnn1-c1ccc(Cl)cc1C#N	-2	-2	-4	0	-13	46*
COc1cccc2[nH]c3ccccc3c(=O)c12	i	0	135*	0	-1	1
CC(C)(O)C#Cc1ccccc1C(=O)NC(CC(N)=O)C(=O)O (stereo not given)	-4	-6	2	1	3	32*
NS(=O)(=O)c1ccc(N2C(=O)C(=O)/C(=C(/O)c3ccccc3)C2c2ccc(Cl)cc2)cc1 (stereo not given)	2	-8	-3	6	-1	39*
Nc1ccccc1N1C(=O)c2cccc3cccc(c23)C1=O	0	-4	0	0	-1	4
CN1CCc2cc(O)cc3c2[C@H]1Cc1ccc(O)c(O)c1-3	2	12	7	3	-12	11
COc1ccc(S(=O)(=O)N(C)C[C@@H]2OCc3cn(nn3)CCCC(=O)N([C@H](C)CO)C[C@H]2C)cc1	.	.	-4	.	.	.
O=C(NCc1cccnc1)/C(=C\c1ccc(-c2ccc(Cl)c(Cl)c2)o1)S(=O)(=O)c1ccccc1	24	20	1	1	-107	31*
CC(C)CC(=O)Nc1nnc(S(=O)(=O)Nc2ccccc2)s1	1	-2	0	2	-10	-1
O=C1CCCC2=C1C1(CCCCC1)N=C(Nc1nc3ccccc3o1)N2	-1	-4	-6	3	0	51*
CNC(=O)c1cc2c(=O)n3cc(C)ccc3nc2n(C(C)C)c1=N	-406	0	+	1	3	11
CC1(C)CC(=O)C2=C(C1)c1c(ccc3ccccc13)NC2c1ccc(OCC(=O)O)cc1 (stereo not given)	-118	5	+	0	-10	18
CCNc1ncnc2[nH]ncc12	.	.	6	.	.	9
CN1CCN(CCCNC(=O)c2ccc3c(c2)N(Cc2ccccc2)CCS3)CC1	-4	4	190*	1	2	9
CC1CN(S(=O)(=O)c2ccc(C(=O)Nc3ccc(S(=O)(=O)Nc4nccs4)cc3)cc2)CC(C)O1 (stereo not given)	-2	6	0	4	-9	13
N#Cc1nc(-c2cccc3ccccc23)oc1NCC1CCCO1 (stereo not given)	-7	1	+	-1	9	9
N=C1c2c(cc(=O)n3c2[nH]c2ccccc23)CN1CCN1CCOCC1	-27	-7	+	0	15	12
CC(=O)NC(Cc1cc(C)ccc1C)C(=O)N1CCN(C(=O)c2ccc([N+](=O)[O-])cc2)CC1 (stereo not given)	1	0	0	-1	1	3
SMILES	RecA splice inh	Mtb bLac sens	FBA Mtb inh	Mtb UGM inh	Rv3671c inh	GDH-TPI counter
O=C1Nc2ccc([N+](=O)[O-])cc2C1(O)N1CCCCCC1 (stereo not given)	0	-1	-1	-6	-4	33*
CC(C)=NNc1nc(-c2ccccc2)cs1	1	2	0	4	3	2
COc1cc(N(C(C)=O)c2ccc(O)c(C(=O)O)c2)c2ncccc2c1	.	.	1	.	.	1
CC1CCN(CCCNC(=O)c2ccc(Cn3c(=S)[nH]c4ccc(Br)cc4c3=O)cc2)CC1	-7	97	.	2	0	.
O=C1OC(c2ccccc2)=N/C1=C\N1CCCCC1	4	4	-3	0	-3	41*
C=CCN(c1ccccc1)S(=O)(=O)c1cccc(C(=O)N(CC)CC(=O)Nc2c(F)cccc2F)c1	1	-6	-2	-2	3	-2
CC(=O)OC[C@H]1O[C@@H](Oc2cc(O)cc3oc(-c4ccc(O)cc4)cc(=O)c23)[C@H](O[C@@H]2O[C@@H](C)[C@H](O)[C@@H](O)[C@H]2O)[C@@H](O)[C@@H]1O	.	10	13	2	-1	33*
CCOC(=O)c1cc2c(=O)n3ccccc3nc2n(Cc2ccco2)c1=NC(=O)c1ccccc1OC	-301	-1	+	2	5	24
CCOC(=O)C(C)Sc1ncnc2c1nnn2-c1ccc(F)cc1 (stereo not given)	37*	99	1	2	-9	5
CCCCn1c(=O)[nH]c(=O)c2c1nc(-c1ccc(OCC)cc1)n2CC	-1	-5	9	1	6	3
O=C1NC(=O)/C(=C/c2cccc3ccccc23)S1	6	4	0	1	-22	37*
CN(C)CCNC(=O)c1cc2sc3ccccc3c2s1	2	-2	1	1	4	5
Brc1cccc(CNCC2CCCO2)c1 (stereo not given)	-1	-5	-1	-2	3	1
CN(C)c1c2ccccc2nc2c(F)c(F)c(F)c(F)c12	-167	2	117*	-1	-2	1
COC(=O)c1c2[n+](cc3cc(OC)c(OC)cc13)CCc1cc(OC)c(OC)cc1-2	-5	0	0	6	10	43*
O=C(O)CC1S/C(=N/N=C/C=C/c2ccccc2[N+](=O)[O-])NC1=O (stereo not given)	-2	3	-10	-3	-4	26
COc1cc2c(cc1OC)C(CCc1ccccc1)=NCC2	-42	-12	158*	-1	2	24
CC(=O)Nc1c(O)c2ccccc2[nH]c1=O	-4	1	9	2	1	3
COCCN(CCOC)C(=O)CSc1ccc(S(=O)(=O)N2CCN(C)CC2)cn1	.	-3	0	0	-2	-10
Cc1ccc2cc(CN(CCO)Cc3nnnn3Cc3ccc(F)cc3)c(=O)[nH]c2c1	2	-7	13	0	8	5
COc1ccc(C(=O)N/C(=C\c2cn(C)c3ccccc23)C(=O)NCCCn2ccnc2)cc1	3	-6	-1	0	2	41*
CCCc1nc2ccccc2c(=O)n1/N=C/c1ccc(O)cc1O	-3	-8	0	0	8	31*
CCOCCCN1CN(S(=O)(=O)c2ccc(Cl)cc2)c2nc3ccccc3nc21	5	8	24	1	-1	16
CN1CCc2c(sc3c2C(=O)NC(/C=C/c2ccco2)N3)C1 (stereo not given)	-3	-5	0	4	-10	37*
COc1ccc(/C=N/NC(=S)NCc2ccccc2)cc1OC	1	5	0	-1	3	27
O=C(CN1CCN(Cc2ccccc2)CC1)N/N=C\C=C/c1ccco1	1	48	0	2	-3	43*
CCCn1c(=NC(=O)c2ccco2)c(C(=O)OCC)cc2c(=O)n3ccccc3nc21	-132	-4	+	-2	0	19
COC(=O)C1CCN(C(=O)COC(=O)c2cccc(NS(=O)(=O)c3ccccc3)c2)CC1	-2	0	0	1	-1	-6
